# Measured values taken from PubChem BioAssay AID624297 (National Center for Advancing Translational Sciences (NCATS), 2012).
# Values joined by “and” are separate entries in the source; they are usually repeats but may differ in a detail not shown here. Equal entries are not always repeated. About 6,200 (1.8%) of roughly 340,000 compounds were called active. Roughly 10% stayed inconclusive and do not appear here. For the sample, actives were picked, then their nearest neighbours and some compounds at random. A number with no mark means an inactive call. Calls follow the shape of the dose curve; as a rule, active = well fitted activation curve with a large enough effect; inconclusive = small, poorly fitted or top-dose-only effect; inactive = no such curve, though single readings can be large or run the other way.
# Experiment: A quantitative high throughput screen for small molecules that induce DNA re-replication in SW480 colon adenocarcinoma cells. Also: nearly all actives have a fitted effect of over 55% in size. As to re-replication activation: % of control where 0% means no effect.
# Settings: Hoechst DNA content imaging, 48 h; series mostly up to 46.1 µM; re-replication activation: at the top concentration
# Outline: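 SW480 cells exposed to compounds for 48 hr at 37 C, 5% CO2, then Hoechst-stained 40 min. Nuclear DNA content imaged by fluorescence scanning (405 nm excitation, 500-530 nm emission); re-replication scored as increased high-intensity nuclei.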
# Potency is read from the fitted curve at half-maximal effect.
Structure (SMILES),re-replication activation,Potency
CCCn1c(=NC(C)=O)c(C(=O)OCC)cc2c(=O)n3ccccc3nc21,-5.85%,
CCOc1cc2c(cc1OCC)C(C(=O)O)C(c1ccc(OC)c(O)c1)N(C)C2=O (stereo not drawn),-13.5% [at 9.22 µM],
COc1ccc(Nc2oc(-c3ccccc3Cl)nc2C#N)cc1,,10.3 µM (active)
COc1ccc(OCc2cn3c(C)cc(C)nc3n2)cc1,-0.0448%,
O=C(CNS(=O)(=O)c1ccc2c(c1)OCCCO2)N1CCN(c2ccc(F)cc2)CC1,1.14%,
Cc1ccccc1N1CCN(CCCOc2ccc3c(C)cc(=O)oc3c2)CC1,2.23%,
CC(=O)Nc1ccc(Nc2cc(C)nc(Nc3ccc(NC(C)=O)cc3)n2)cc1,9.33%,
COc1ccc(N2CCN(C(CNS(=O)(=O)c3ccc(C)cc3)c3ccccc3)CC2)cc1 (stereo not drawn),0.608%,
COc1cc(C2/C(=C(\O)c3ccc4c(c3)CC(C)O4)C(=O)C(=O)N2Cc2ccco2)ccc1O (stereo not drawn),,0.517 µM (active)
CC1C(=O)N(Cc2ccccc2)c2ccccc2N1C(=O)c1ccccc1 (stereo not drawn),14.5%,
NCCN1CCN2C(=O)CN(C(=O)c3ccccc3)CC12 (stereo not drawn),-2.42%,
CC(C)(C)C(=O)Nc1cccc(-c2ccc[nH]2)n1,-4.35%,
COC(=O)Cc1nc2c(N)nc(N)nc2[nH]c1=O,-4.14%,
CCC1([N+](=O)[O-])COC(c2ccc(C)cc2)OC1 (stereo not drawn),16.5%,
Cc1ccc(C(=O)NNC(=O)c2ccc3c(c2)OCCO3)cc1,-4.97%,
Cc1nnc(N/N=C/c2ccccn2)[nH]c1=O,,1.3 µM (active)
COc1cc2[nH]c(=O)n(Cc3ccc(C(=O)NC4CCN(Cc5ccccc5)CC4)cc3)c(=O)c2cc1OC,0.862%,
COc1ccc(C2=Nn3c(nnc3-c3ccccc3OC)SC2)cc1OC1CCCC1,,2.31 µM (active)
CC[C@]12c3[nH]c4cc(CCC(=O)N(C)C)ccc4c3CCN1C(=O)[C@@H](CC(=O)NCc1ccco1)C[C@@H]2C(=O)N1CCN(C(=O)c2ccco2)CC1,-12.6%,
CC(=O)Nc1ccc(OCC(=O)NCc2ccc(C)cc2)cc1,-9.01%,
O=S(=O)(Cc1ccc(Cl)cc1Cl)c1ccc(Cl)cc1,,1.3 µM (active)
O=C(OCCOc1ccccc1Cl)c1cc(S(=O)(=O)N2CCCCC2)ccc1N1CCOCC1,-2.46%,
Cn1nc(-c2ccccc2)c(CO)c1Sc1ccccc1,-5.91%,
CC1CCCCC1NC(=O)Cn1cnc2c1c(=O)n(C)c(=O)n2C (stereo not drawn),14.6%,
Cc1ccc(S(=O)(=O)c2c(COC(=O)c3cccc(Cl)c3)c(-c3ccccc3)nn2C)cc1,-8.27%,

Structure (SMILES),re-replication activation,Potency
Cc1ccc(NC(=O)NC2CCCCC2)cc1S(=O)(=O)N1CCOCC1,-5.01%,
O=C(NCCCN1CCOCC1)c1cn(-c2ccccc2)nc1-c1ccc(F)cc1,-5.03%,
Cc1cc(C)c(C=NNc2nc3c([nH]2)c(=O)n(C)c(=O)n3C)c(C)c1,19.5%,
CSCCC(NS(=O)(=O)c1ccc(C)cc1)C(=O)N(C)CC(=O)Nc1ccccc1Br (stereo not drawn),-3.06%,
CCOc1ccc(S(=O)(=O)NCCSc2ccccc2)cc1,-0.257%,
CNc1nc(=O)n(C2CCCO2)cc1C (stereo not drawn),6.26%,
c1ccc(-n2nnnc2NC2CCCCCC2)cc1,,3.66 µM (active)
COc1ccc(C)cc1NC(=O)CN1c2cccc3cccc(c23)S1(=O)=O,4.22%,
Cc1coc2c(O)cc3c(c12)OC1(N2CCCCC2)C(=O)NCCCC31 (stereo not drawn),,20.6 µM (active) and 7.08 µM (active)
O=c1oc2ccccc2cc1-c1cn(-c2ccccc2)c(=S)[nH]1,,9.2 µM (active)
COc1ccc(Cn2c(=S)[nH]c3cc(C(=O)NCCCN4CCOCC4)ccc3c2=O)cc1,-8.9%,
CCn1nc(NC(=O)c2ccco2)c2cc3ccc(C)cc3nc21,,9.2 µM (active)
CCCCN1CC(CO)Oc2cccc(F)c2S1(=O)=O (stereo not drawn),-13%,
O=C(NCCc1ccc(F)cc1)c1ccc2nccnc2c1,-5.68%,
Cc1ccc(O)c(-c2cc(C(=O)NCc3ccccc3)[nH]n2)c1,-3.89%,
O=C(Nc1nnc(Cc2ccc(Cl)cc2)s1)c1ccncc1,-27.9%,
COC(=O)Nc1nc2ccc(Sc3ccccc3)cc2[nH]1,,640 nM (active) and 2.06 µM (active)
COc1cccc(CNC(=O)C(=O)NCCC2CCCCN2S(=O)(=O)c2ccc(C)cc2)c1 (stereo not drawn),,15.8 µM (active)
CC(C)n1cnc2c(NCc3ccccc3)cc(OCC3CCN(C)CC3)cc21,9.3%,
Cc1ccc(C(C(=O)NCC2CCCO2)N(C(=O)c2snc(C(N)=O)c2N)c2ccc(C(C)C)cc2)o1 (stereo not drawn),,18.4 µM (active)
Cc1cccc(C(=O)OCC(=O)NC(C)C2CC3CCC2C3)c1O (stereo not drawn),-17.9%,
Cc1ccc(C(=O)CSc2ccccc2C(=O)O)cc1,1.14%,
C[C@@H]1NS(=O)(=O)c2cc(Cl)ccc2O[C@@H]1c1ccccc1,7.03%,
C=CC[C@H](CC(=O)OC(C)(C)C)C(=O)OC[C@H]1CCCN1C(=O)[C@H](CC=C)CC(=O)N(CCO)Cc1ccccc1,-12.8%,
CN(C(=O)COC(=O)Cc1ccccc1[N+](=O)[O-])C1CCS(=O)(=O)C1 (stereo not drawn),0.116%,

Structure (SMILES),re-replication activation,Potency
O=C(NC1CCCC1)C(=O)c1c[nH]c2ccccc12,-12.4%,
COC1=NC2=NCCN2C(OC)=N1,-5.59%,
O=C(c1ccc(Cl)c(S(=O)(=O)N2CCCCCC2)c1)N1CCN(c2ccc(O)cc2)CC1,-4.95%,
O=C(COC(=O)c1ccncc1)Nc1ccc2c(c1)OCO2,-2.98%,
CCOC(=O)C1=C(CN2CCc3ccccc32)NC(=O)NC1c1ccc(Cl)cc1 (stereo not drawn),,7.31 µM (active)
COc1cc(NC(=O)COC(=O)c2ccc([N+](=O)[O-])s2)cc(OC)c1OC,-3.57%,
O=[N+]([O-])c1ccc(N2CCOCC2)cc1,-3.05%,
O=C(CC1Sc2ccccc2NC1=O)NNc1ccc(Cl)c(Cl)c1 (stereo not drawn),26.7%,
COc1cccc(NC(=O)CSc2nnc(C3CCCCC3)n2N)c1,-7.72%,
Oc1ccc(-c2nc3ccccc3nc2-c2ccc(O)cc2O)c(O)c1,-1.54%,
O=[N+]([O-])c1ccc(Sc2n[nH]c(-c3ccco3)n2)nc1,-5.13%,
CSc1ncccc1C(=O)NCC(c1ccco1)N1CCCCC1 (stereo not drawn),0.306%,
O=C(COC(=O)c1c2c(nc3ccccc13)/C(=C\c1cccs1)CCC2)Nc1ccccc1Cl,,14.6 µM (active) and 13 µM (active)
COC(=O)C1=C(C)N(C)C(=O)NC1c1ccc([N+](=O)[O-])o1 (stereo not drawn),,23.1 µM (active)
Cn1ncc(Br)c1C(=O)NCc1cccs1,-6.4%,
Cc1ccc(N(C(=O)c2snc(C(N)=O)c2N)C(C(=O)NCC2CCCO2)c2c[nH]c3ccccc23)cc1 (stereo not drawn),7.31%,
Cc1cccc(C)c1NC(=O)CSc1ccc([N+](=O)[O-])cn1,-14.5%,
COc1ccc2sc(-c3ccc(S(C)(=O)=O)cc3)c(-c3ccc(C(N)=O)cc3)c2c1,15.8%,
Oc1ccc(CNc2ccccc2O)cc1,,20.6 µM (active)
CC(OC(=O)c1c(F)cccc1F)C(=O)NCCC1=CCCCC1 (stereo not drawn),5.62%,
COc1ccc(C(=O)O)cc1S(=O)(=O)NC1CCN(Cc2ccccc2)CC1,-1.41%,
O=C(COc1ccc(Cl)cc1)NCCC1=CCCCC1,0.0093%,
CC1=C(C)CC(C(=O)NNC(=O)c2ccccc2O)C(C(=O)O)C1 (stereo not drawn),2.89%,
CCOC(=O)c1ccccc1NC(=O)CSc1nc2c(sc(=S)n2CC)c(=O)[nH]1,-5.64%,
O=C1C(=O)N(c2ccccc2)C(c2ccccc2)C1c1ccccc1 (stereo not drawn),0.98%,

Structure (SMILES),re-replication activation,Potency
COc1ccc(CCNC(=O)C(=O)NCC2CCCN2S(=O)(=O)c2cccs2)cc1OC (stereo not drawn),-2.6%,
Cc1ccc(CNC(=O)CCNC(=O)Cn2ccc3ccccc3c2=O)cc1,9.14%,
CCOC(=O)c1sc(NC(=O)CSc2ncccn2)c(C#N)c1C,,7.31 µM (active)
Oc1ccccc1N1CCN(c2ncnc3sc(-c4ccccc4)cc23)CC1,-6.94%,
Cc1ccc(/C=C/C(=O)Nc2ccc([N+](=O)[O-])c(NC(=O)/C=C/c3ccc(C)o3)c2)o1,-131%,
Cc1nc(Cl)cc(N/N=C/c2ccccc2)n1,-0.738%,
CC1CCCCC12NC(=O)N(CC(=O)OCc1c(F)cccc1Cl)C2=O (stereo not drawn),-2.6%,
Cc1cnc(NC(=O)CSc2nnc(-c3ccc(Cl)cc3Cl)n2N)s1,-3.24%,
c1ccc2sc(NN=C3CCCC3)nc2c1,1.2%,
COc1ccc(C(=O)Nc2ccc(C3(C#N)CCCC3)cc2)cc1OC,10.6%,
CCCOc1ccc(C(=O)C(CCC(CNCC)C(=O)c2ccc(OCCC)cc2)CNCC)cc1 (stereo not drawn),,9.2 µM (active)
Cc1ccc(S(=O)(=O)CCC(=O)OCC(=O)N(C)Cc2ccccc2)cc1,-66.5%,
CC12CCC(C(=O)N(c3cccc(Cl)c3)C1=O)C2(C)C (stereo not drawn),18.4%,
CC(C)(O)c1ccccc1CC[C@H](SCC1(CC(=O)O)CC1)c1cccc(/C=C/c2ccc3ccc(Cl)cc3n2)c1,2.31%,
COc1ccc(C2NC(=O)N(C)C(C)=C2[N+](=O)[O-])cc1 (stereo not drawn),3.98%,
Cc1noc(C)c1NC(=O)Nc1ccc2c(c1)C(=O)N([C@H](C)CO)C[C@H](C)[C@@H](CN(C)C(=O)Nc1ccccc1)O2,-0.626%,
CCCCN1C(=O)/C(=C2/C=CC=CN2C)SC1=S,3.3%,
Cc1ccc(C)c(S(=O)(=O)N(C)c2ccc(OC(=O)C3CCN(C(=O)c4ccc(F)cc4)CC3)cc2)c1,-1.93%,
COc1ccc(C(=O)Nc2ncc3c(n2)-c2ccccc2CC3)cc1,12.9%,
Cc1ccc(NC(=O)Cn2cnc3c(OCc4ccccc4)ncnc32)cc1C,8.76%,
CC(OC(=O)c1cc2ccccc2[nH]1)C(=O)N(C)c1ccccc1 (stereo not drawn),4.01%,
Cc1ccc(S(=O)(=O)N2CCCCC2)cc1C(=O)N(C)CC(=O)Nc1cccc(F)c1,3.47%,
c1ccc(-n2nnnc2-c2cccnc2)cc1,-6.03%,
